Assay results: the supplement of paper PMC4466140

Experiments:
Test in all cases: SPOT peptide array binding signal intensity (averaged, normalized) (arbitrary units (background-subtracted, floor 0; scale differs between SH3 domains)); higher = stronger binding of the SH3 domain to the peptide
[1] = target: AgAbp1
Summary of the method: (§1)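 To measure binding, SH3 domains from four yeast species were fused to GST, expressed in E. coli BL21(DE3) and purified on glutathione Sepharose. Each domain was incubated at 10 μg/ml overnight at 4°C on cellulose membranes with synthetic 15-mer peptides whose cysteines were replaced by serines. Anti-GST antibody, an HRP anti-mouse secondary and luminol were used for detection, and images were quantified with Genespotter. Reported binding signal is normalized, background-subtracted spot intensity averaged over replicates, in arbitrary units that differ between domains.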

[2] = target: AgBbc1
Summary of the method: as §1

[3] = target: AgBem1-D1
Summary of the method: as §1

[4] = target: AgBzz1-D1
Summary of the method: as §1

[5] = target: AgBzz1-D2
Summary of the method: as §1

[6] = target: AgCyk3
Summary of the method: as §1

[7] = target: AgFus1
Summary of the method: as §1

[8] = target: AgHof1
Summary of the method: as §1

[9] = target: AgHse1
Summary of the method: as §1

[10] = target: AgLsb1
Summary of the method: as §1

[11] = target: AgLsb4
Summary of the method: as §1

[12] = target: AgMyo5
Summary of the method: as §1

[13] = target: AgNbp2
Summary of the method: as §1

[14] = target: AgRvs167
Summary of the method: as §1

[15] = target: AgSho1
Summary of the method: as §1

[16] = target: AgSla1-D1-D2
Summary of the method: as §1

[17] = target: AgSla1-D3
Summary of the method: as §1

[18] = target: CaAbp1-D1
Summary of the method: as §1

[19] = target: CaAbp1-D2
Summary of the method: as §1

[20] = target: CaBbc1
Summary of the method: as §1

[21] = target: CaBem1-D1
Summary of the method: as §1

[22] = target: CaBzz1-D1
Summary of the method: as §1

[23] = target: CaBzz1-D2
Summary of the method: as §1

[24] = target: CaCyk3
Summary of the method: as §1

[25] = target: CaFus1
Summary of the method: as §1

[26] = target: CaHof1
Summary of the method: as §1

[27] = target: CaHse1
Summary of the method: as §1

[28] = target: CaLsb1
Summary of the method: as §1

[29] = target: CaLsb4
Summary of the method: as §1

[30] = target: CaMyo5
Summary of the method: as §1

[31] = target: CaNbp2
Summary of the method: as §1

[32] = target: CaRvs167
Summary of the method: as §1

[33] = target: CaRvs167-3
Summary of the method: as §1

[34] = target: CaSho1
Summary of the method: as §1

[35] = target: CaSla1-D1-D2
Summary of the method: as §1

[36] = target: CaSla1-D3
Summary of the method: as §1

[37] = target: ScAbp1
Summary of the method: as §1

[38] = target: ScBbc1
Summary of the method: as §1

[39] = target: ScBem1-D1
Summary of the method: as §1

[40] = target: ScBzz1-D1
Summary of the method: as §1

[41] = target: ScBzz1-D2
Summary of the method: as §1

[42] = target: ScCyk3
Summary of the method: as §1

[43] = target: ScFus1
Summary of the method: as §1

[44] = target: ScHof1
Summary of the method: as §1

[45] = target: ScHse1
Summary of the method: as §1

[46] = target: ScLsb1
Summary of the method: as §1

[47] = target: ScLsb2
Summary of the method: as §1

[48] = target: ScLsb3
Summary of the method: as §1

[49] = target: ScLsb4
Summary of the method: as §1

[50] = target: ScMyo3
Summary of the method: as §1

[51] = target: ScMyo5
Summary of the method: as §1

[52] = target: ScNbp2
Summary of the method: as §1

[53] = target: ScPex13
Summary of the method: as §1

[54] = target: ScRvs167
Summary of the method: as §1

[55] = target: ScSho1
Summary of the method: as §1

[56] = target: ScSla1-D1-D2
Summary of the method: as §1

[57] = target: ScSla1-D3
Summary of the method: as §1

[58] = target: SpAbp1-D1
Summary of the method: as §1

[59] = target: SpBbc1
Summary of the method: as §1

[60] = target: SpBzz1-D1
Summary of the method: as §1

[61] = target: SpBzz1-D2
Summary of the method: as §1

[62] = target: SpCyk3
Summary of the method: as §1

[63] = target: SpHof1
Summary of the method: as §1

[64] = target: SpHof1-2
Summary of the method: as §1

[65] = target: SpHof1-3
Summary of the method: as §1

[66] = target: SpHse1
Summary of the method: as §1

[67] = target: SpLsb1
Summary of the method: as §1

[68] = target: SpLsb4
Summary of the method: as §1

[69] = target: SpMyo1
Summary of the method: as §1

[70] = target: SpNbp2
Summary of the method: as §1

[71] = target: SpPex13
Summary of the method: as §1

[72] = target: SpRvs167
Summary of the method: as §1

[73] = target: SpSla1-D1-D2
Summary of the method: as §1

[74] = target: SpSla1-D3
Summary of the method: as §1

## SSTPTTPERPKRKSG
[1]
  SPOT peptide array binding signal intensity: 128
[2]
  SPOT peptide array binding signal intensity: 2110
[3]
  SPOT peptide array binding signal intensity: ≤ 0
[4]
  SPOT peptide array binding signal intensity: 36.5
[5]
  SPOT peptide array binding signal intensity: 21
[6]
  SPOT peptide array binding signal intensity: 2
[7]
  SPOT peptide array binding signal intensity: ≤ 0
[8]
  SPOT peptide array binding signal intensity: ≤ 0
[9]
  SPOT peptide array binding signal intensity: ≤ 0
[10]
  SPOT peptide array binding signal intensity: 1
[11]
  SPOT peptide array binding signal intensity: 602
[12]
  SPOT peptide array binding signal intensity: ≤ 0
[13]
  SPOT peptide array binding signal intensity: ≤ 0
[14]
  SPOT peptide array binding signal intensity: 18.3
[15]
  SPOT peptide array binding signal intensity: ≤ 0
[16]
  SPOT peptide array binding signal intensity: ≤ 0
[17]
  SPOT peptide array binding signal intensity: 1.25
[18]
  SPOT peptide array binding signal intensity: 514
[19]
  SPOT peptide array binding signal intensity: 1000
[20]
  SPOT peptide array binding signal intensity: 2820
[21]
  SPOT peptide array binding signal intensity: 8
[22]
  SPOT peptide array binding signal intensity: 63.5
[23]
  SPOT peptide array binding signal intensity: 36.2
[24]
  SPOT peptide array binding signal intensity: 166
[25]
  SPOT peptide array binding signal intensity: 48.5
[26]
  SPOT peptide array binding signal intensity: 0.5
[27]
  SPOT peptide array binding signal intensity: ≤ 0
[28]
  SPOT peptide array binding signal intensity: ≤ 0
[29]
  SPOT peptide array binding signal intensity: 7900
[30]
  SPOT peptide array binding signal intensity: 0.25
[31]
  SPOT peptide array binding signal intensity: 28.5
[32]
  SPOT peptide array binding signal intensity: 110
[33]
  SPOT peptide array binding signal intensity: ≤ 0
[34]
  SPOT peptide array binding signal intensity: 9.5
[35]
  SPOT peptide array binding signal intensity: 480
[36]
  SPOT peptide array binding signal intensity: ≤ 0
[37]
  SPOT peptide array binding signal intensity: 66
[38]
  SPOT peptide array binding signal intensity: 2030
[39]
  SPOT peptide array binding signal intensity: 3
[40]
  SPOT peptide array binding signal intensity: 15
[41]
  SPOT peptide array binding signal intensity: 7.5
[42]
  SPOT peptide array binding signal intensity: ≤ 0
[43]
  SPOT peptide array binding signal intensity: ≤ 0
[44]
  SPOT peptide array binding signal intensity: ≤ 0
[45]
  SPOT peptide array binding signal intensity: 33.5
[46]
  SPOT peptide array binding signal intensity: 260
[47]
  SPOT peptide array binding signal intensity: 1
[48]
  SPOT peptide array binding signal intensity: 5780
[49]
  SPOT peptide array binding signal intensity: 836
[50]
  SPOT peptide array binding signal intensity: ≤ 0
[51]
  SPOT peptide array binding signal intensity: ≤ 0
[52]
  SPOT peptide array binding signal intensity: ≤ 0
[53]
  SPOT peptide array binding signal intensity: 78.2
[54]
  SPOT peptide array binding signal intensity: 902
[55]
  SPOT peptide array binding signal intensity: ≤ 0
[56]
  SPOT peptide array binding signal intensity: 290
[57]
  SPOT peptide array binding signal intensity: 15
[58]
  SPOT peptide array binding signal intensity: 85
[59]
  SPOT peptide array binding signal intensity: 22.2
[60]
  SPOT peptide array binding signal intensity: 64
[61]
  SPOT peptide array binding signal intensity: ≤ 0
[62]
  SPOT peptide array binding signal intensity: ≤ 0
[63]
  SPOT peptide array binding signal intensity: 2.5
[64]
  SPOT peptide array binding signal intensity: 2
[65]
  SPOT peptide array binding signal intensity: 177
[66]
  SPOT peptide array binding signal intensity: 11
[67]
  SPOT peptide array binding signal intensity: 1030
[68]
  SPOT peptide array binding signal intensity: 8450
[69]
  SPOT peptide array binding signal intensity: ≤ 0
[70]
  SPOT peptide array binding signal intensity: ≤ 0
[71]
  SPOT peptide array binding signal intensity: ≤ 0
[72]
  SPOT peptide array binding signal intensity: 450
[73]
  SPOT peptide array binding signal intensity: 8
[74]
  SPOT peptide array binding signal intensity: ≤ 0
